Measurements reported in PubChem BioAssay AID1159580 (chemical genetic matrix, 2015).
Where “and” joins values, the source holds several entries; their conditions need not be identical. Identical values can stand only once. Out of some 5,500 compounds screened, about 2,000 (36%) were called active. About 18% were inconclusive and are not listed. Cut-off read from the data, not from the text of the source: active = normalized growth mostly below about 0.91 (no sharp cut-off); inconclusive = no clear call, values can overlap the other calls; inactive = mostly above about 0.92. The list shows a part of the results.

Test: chemical genetic growth profiling, strain panel (AID 1159580);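 note: tested at 20 µM; growth read once vehicle control cultures reached saturation at 30 °C; 1 = growth at the plate median or of vehicle wells; lower values mean less growth of the strain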
Details: S. cerevisiae deletion strains, growth OD

Measured: normalized growth

CC(CCc1ccccc1)NCC(O)c1ccc(O)c(C(N)=O)c1 (stereo not given)
inactive: locus YAL013W, strain DEP1, hits give low values 1 | locus YAL021C, strain ccr4, hits give low values 1 | locus YAL026C, strain drs2, hits give low values 1.01 | locus YAL030W, strain snc1, hits give low values 0.997 | locus YAL040C, strain CLN3, hits give low values 1.01 | locus YBL061C, strain skt5, hits give low values 1.01 | locus YBR009C, strain hhf1, hits give low values 1 | locus YBR021W, strain FUR4, hits give low values 1.01 | locus YBR023C, strain chs3, hits give low values 1.01 | locus YBR171W, strain sec66, hits give low values 1.01 | locus YBR229C, strain ROT2, hits give low values 1 | locus YBR231C, strain swc5, hits give low values 1.01 | locus YBR279W, strain paf1, hits give low values 1 | locus YCL011C, strain gbp2, hits give low values 1.01 | locus YCL016C, strain dcc1, hits give low values 1.01 | locus YCL029C, strain bik1, hits give low values 1.01 | locus YCL061C, strain MRC1 (second series), hits give low values 1.01 | locus YCL061C, strain MRC1, hits give low values 0.997 | locus YCL069W, strain vba3, hits give low values 1 | locus YCR088W, strain abp1, hits give low values 1.01 | locus YDL005C, strain med2, hits give low values 1.01 | locus YDL035C, strain GPR1, hits give low values 1.01 | locus YDL040C, strain nat1, hits give low values 1.01 | locus YDL074C, strain BRE1, hits give low values 0.977 | locus YDL101C, strain DUN1, hits give low values 1 | locus YDL134C, strain PPH21, hits give low values 1.02 | locus YDL185W, strain tfp1, hits give low values 1.01 | locus YDL192W, strain arf1, hits give low values 1.01 | locus YDR001C, strain nth1, hits give low values 1.01 | locus YDR069C, strain doa4, hits give low values 1.01 | locus YDR101C, strain arx1, hits give low values 0.999 | locus YDR137W, strain rgp1, hits give low values 1.01 | locus YDR150W, strain NUM1, hits give low values 1 | locus YDR159W, strain sac3, hits give low values 1.01 | locus YDR162C, strain NBP2, hits give low values 1.02 | locus YDR195W, strain ref2 1.01 | locus YDR297W, strain sur2, hits give low values 1.01 | locus YDR318W, strain mcm21, hits give low values 1.02 | locus YDR334W, strain swr1, hits give low values 0.99 | locus YDR335W, strain msn5, hits give low values 1 | locus YDR363W, strain ESC2, hits give low values 1 | locus YDR388W, hits give low values 1.02 | locus YDR392W, strain spt3, hits give low values 1 | locus YDR502C, strain sam2, hits give low values 1.01 | locus YEL003W, strain gim4, hits give low values 0.999 | locus YEL037C, strain rad23, hits give low values 1 | locus YEL061C, strain CIN8 (second series), hits give low values 1.01 | locus YEL061C, strain CIN8, hits give low values 0.997 | locus YER002W, strain NOP16, hits give low values 1.03 | locus YER015W, strain faa2, hits give low values 0.997 | locus YER016W, strain bim1, hits give low values 1 | locus YER110C, hits give low values 1.02 | locus YER111C, strain swi4, hits give low values 1.01 | locus YER155C, strain BEM2 (second series), hits give low values 1.01 | locus YER155C, strain BEM2, hits give low values 1 | locus YER167W, strain BCK2, hits give low values 1.02 | locus YFR010W, strain ubp6, hits give low values 1 | locus YGL078C, strain dbp3, hits give low values 1.01 | locus YGL086W, strain mad1, hits give low values 1.01 | locus YGL167C, strain pmr1, hits give low values 1 | locus YGL173C, strain kem1, hits give low values 1.01 | locus YGL227W, strain vid30, hits give low values 1.02 | locus YGL240W, strain doc1, hits give low values 1 | locus YGL248W, strain PDE1, hits give low values 0.992 | locus YGL253W, strain hxk2, hits give low values 1 | locus YGR078C, strain PAC10, hits give low values 0.985 | locus YGR135W, strain pre9, hits give low values 1.05 | locus YGR252W, strain gcn5, hits give low values 0.996 | locus YHR013C, strain ard1, hits give low values 1 | locus YHR027C, strain rpn1, hits give low values 1 | locus YHR030C, strain SLT2, hits give low values 1 and 1.02 | locus YHR079C, strain IRE1 (second series), hits give low values 1.02 | locus YHR079C, strain IRE1, hits give low values 1.04 | locus YHR094C, strain hxt1, hits give low values 1.02 | locus YHR129C, strain ARP1, hits give low values 1.01 | locus YHR142W, strain chs7, hits give low values 1.02 | locus YHR200W, strain rpn10, hits give low values 1.01 | locus YIL066C, strain RNR3, hits give low values 0.995 | locus YIL073C, strain SPO22, hits give low values 1.1 | locus YIL125W, strain kgd1, hits give low values 1.01 | locus YIR030C, strain dcg1, hits give low values 1.03 | locus YJL092W, strain hpr5, hits give low values 1.01 | locus YJL095W, strain BCK1 (second series), hits give low values 1.01 | locus YJL095W, strain BCK1, hits give low values 0.981 and 1.05 | locus YJL115W, strain asf1, hits give low values 1 | locus YJL129C, strain trk1, hits give low values 1 | locus YJL134W, strain LCB3, hits give low values 1 | locus YJL154C, strain vps35, hits give low values 1 | locus YJL164C, strain tpk1, hits give low values 0.996 | locus YJL166W, strain qcr8, hits give low values 1 | locus YJL168C, strain set2, hits give low values 1.01 | locus YJL187C, strain SWE1 (second series), hits give low values 0.983 | locus YJL187C, strain SWE1, hits give low values 1.01 | locus YJR043C, strain POL32, hits give low values 0.986 | locus YJR066W, strain TOR1, hits give low values 0.977
